The source holds several records for some structures; these can differ, active in one and inactive in another. The source made the active and inactive calls. How the source made its calls: active means hit-call score of the fitted dose curve at least 0.9, where 1 is the maximum; inactive means score below 0.9.
Read-out: CFLAR gene, CFLAR (gene 8837)
Experiment: LTEA_HepaRG_CFLAR: Life Technologies and Expression Analysis (LTEA) Assay for CFLAR gene using HepaRG (AID 2283455)
Settings: mRNA level, 48 h; actives raise or lower the signal
Protocol: LTEA_HepaRG is a cell based, multiplexed-readout assay that uses HepaRG, a human liver cell line, with measurements taken at 48 hours after chemical dosing on a 96-well plate.LTEA_HepaRG_CFLAR is one of 102 assay component(s) measured in the LTEA HepaRG cell culture assay. It is a marker of Cell proliferation, survival, death.Data from the assay component LTEA_HepaRG_CFLAR was analyzed into 1 endpoint. This assay endpoint, LTEA_HepaRG_CFLAR, was analyzed with bidirectional fitting relative to DMSO as the negative control and baseline of activity. Using a type of inducible reporter, measures of mRNA induction for gain or loss-of-signal activity can be used to understand regulation of transcription factor activity. To generalize the intended target to other relatable targets, this assay endpoint is annotated to the cell cycle intended target family, where the subfamily is Cell proliferation, survival, death.
A total of 1060 chemcials from the ToxCast library were tested in eight-point concentration-response experiments. Cell culture and cytotoxicity assays were conducted at Thermo Fisher Scientific's Custom Services facility (Madison, WI). A single lot of human HepaRG cells (Thermo Fisher Scientific, Frederick, MD) was used for the cell culture experiments. 96-well format collagen type I coated plates of human HepaRG cells were prepared using established methods. Briefly, cryopreserved HepaRG cells were thawed, plated at a density of approximately 100,000 cells/well in HepaRG Thaw, Plate, and General Purpose media (HPRG770, Thermo Fisher Scientific), and incubated for 48 hours. 0.5% DMSO was selected as vehicle control to balance the requisite need of DMSO in HepaRG cultures to maintain differentiation (for example, baseline metabolism, proportions of hepatocytes vs. cholangiocytes), while enabling further hepatic receptor pathway activation (for example, PXR and CAR) in response to chemical exposure. 48 hours after plating, the culture medium was replaced with HepaRG Serum-Free Incudtion Media. Cells were exposed to each test chemical in duplicate and maintained in CO2 incubators for another 48 hours. Chemical plates were thawed to room temperature and 200x concentrations of treatment groups were prepared. 8-point conentration-reponse curves were made with the highest exposure at 100 uM, followed by half-log dilutions, all in 0.5% DMSO. Each test plate contained variouse controls, induction positive controls (1mM phenobarbital), cytotoxicity positive controls ([…] aflatoxin B1), vehicle controls (0.5% DMSO), and total lysis controls (0.5% DMSO). Cell morphology images were taken using an Essen IncuCyte FLR automated microscope, with six 96-well plates imaged in about 24 minutes. Images were captured and exported and JPEG files. Spent culture media was transfered to black-well plates for the LDH assay, and remaining media was sorted at -80 C for later use. Cells were treated with RLT buffer and frozen until shipped for gene expression analysis. Total RNA was isolated from the cell suspension in 75 uL of Buffer RLT (Qiagen, Germantown, MD 20874) by Quintiles/Expression Analysis (Durham, NC) using a custom isolation procedure. Total RNA from each plate well was transferred to a preamplification plate. Fluidigm's 96.96 Dynamic ArrayTM (Fluidigm, Amsterdam, the Netherlands) technology was used for gene expression analyses by quantitative reverse transcription polymerase chain reaction (qRT-PCR, performed by Quintiles/Expression Analysis, Durham, NC)89. Standard TaqManTM Assays (Applied Biosystems/ThermoFisher Scientific, Foster City, CA) were used to assess the expression of 93 genes selected based on their selectivity and sensitivity to important hepatic receptors known to be modulated by environmental chemicals; importance in human hepatocyte functionality; and hepatotoxicity. […]

Row | SMILES | outcome | AC50
1 | COP(=O)(OC)OC=C(Cl)Cl | inactive | –
2 | CCCN(CCC)c1c([N+](=O)[O-])cc(C(F)(F)F)cc1[N+](=O)[O-] | inactive | –
3 | O=S(=O)(O)C(F)(F)C(F)(F)C(F)(F)C(F)(F)C(F)(F)C(F)(F)C(F)(F)C(F)(F)F | inactive | 13.2 µM (active)
4 | Oc1cc(Cl)ccc1Oc1ccc(Cl)cc1Cl | inactive | –
5 | Clc1ccccc1-c1nnc(-c2ccccc2Cl)nn1 | inactive | –
6 | CCCN(CCOc1c(Cl)cc(Cl)cc1Cl)C(=O)n1ccnc1 | – | 85.2 µM (active)
7 | O=[N+]([O-])c1c(Cl)c(Cl)c(Cl)c(Cl)c1Cl | inactive | –
8 | Oc1ccc(Cl)cc1Cc1ccccc1 | inactive | 82.3 µM (active)
9 | CCOC1Oc2ccc(OS(C)(=O)=O)cc2C1(C)C (stereo not given) | inactive | –
10 | O=C1c2ccccc2C(=O)N1SC(Cl)(Cl)Cl | inactive | –
11 | COP(=S)(OC)Oc1ccc(SC)c(C)c1 | inactive | –
12 | OCCOc1ccccc1 | inactive | –
13 | N#CN | inactive | –
14 | COP(=S)(OC)Oc1ccc([N+](=O)[O-])cc1 | inactive | –
15 | ClC1C(Cl)C(Cl)C(Cl)C(Cl)C1Cl (stereo not given) | inactive | –
16 | Cc1[nH]c(=O)n(C(C)(C)C)c(=O)c1Cl | inactive | –
17 | CC(C)(C)C(O)C(Oc1ccc(Cl)cc1)n1cncn1 (stereo not given) | inactive | –
18 | O=C(Nc1ccccc1)Nc1cnns1 | inactive | –
19 | CCC(C)(NC(=O)c1cc(Cl)c(C)c(Cl)c1)C(=O)CCl (stereo not given) | – | 86.5 µM (active)

Row | SMILES | outcome | AC50
20 | C[C@H]1[C@H](c2ccc(Cl)cc2)SC(=O)N1C(=O)NC1CCCCC1 | inactive | –
21 | COc1nn(CSP(=S)(OC)OC)c(=O)s1 | inactive | –
22 | N#Cc1c(Cl)c(Cl)c(Cl)c(C#N)c1Cl | – | 50 µM (active)
23 | CN1CSC(=S)N(C)C1 | inactive | –
24 | O=C(NC(=O)c1c(F)cccc1F)Nc1ccc(OC(F)(F)C(F)OC(F)(F)F)c(Cl)c1 (stereo not given) | inactive | –
25 | CCOCN(C(=O)CCl)c1c(C)cccc1CC | inactive | –
26 | CC(C)(C)C(O)/C(=C\c1ccc(Cl)cc1Cl)n1cncn1 (stereo not given) | – | 76.6 µM (active)
27 | CNC(=O)Oc1cccc(N=CN(C)C)c1 | inactive | –
28 | CC1(C)C(C=C(Cl)Cl)C1C(=O)OC(C#N)c1ccc(F)c(Oc2ccccc2)c1 (stereo not given) | inactive | –
29 | O=C(O)CCCOc1ccc(Cl)cc1Cl | inactive | –
30 | O=S1OCC2C(CO1)C1(Cl)C(Cl)=C(Cl)C2(Cl)C1(Cl)Cl (stereo not given) | inactive | –
31 | C#CCN1C(=O)COc2cc(F)c(N3C(=O)C4=C(CCCC4)C3=O)cc21 | inactive | –
32 | CCC(C)(C)C(=O)OC1=C(c2ccc(Cl)cc2Cl)C(=O)OC12CCCCC2 | inactive | –
33 | CCC(C)Nc1c([N+](=O)[O-])cc(C(C)(C)C)cc1[N+](=O)[O-] (stereo not given) | inactive | –
34 | CNC(=O)Oc1ccccc1OC(C)C | inactive | –
35 | CCN(CC)C(=O)SCc1ccc(Cl)cc1 | inactive | –
36 | CNC(=O)/C=C(\C)OP(=O)(OC)OC | inactive | –
37 | CC(C)OC(=O)Nc1cccc(Cl)c1 | inactive | –
38 | CCc1ccc(C(=O)NN(C(=O)c2cc(C)cc(C)c2)C(C)(C)C)cc1 | inactive | –

Source: PubChem BioAssay (EPA / NIEHS)
